PubChem BioAssay (NCATS)
Records with an inconclusive call do not appear. Calls of active or inactive are those of the source. Calls come from the whole dose curve; as a rule, active = well fitted curve in the direction sought with a large enough effect; inconclusive = small, poorly fitted or top-dose-only effect, or another doubt; inactive = no such curve, though single readings can be large; an effect the other way counts as inactive or inconclusive.

Legend:
[1] = molecular target: Rap guanine nucleotide exchange factor 3 (Homo sapiens) (UniProt O95398); assay: Confirmatory qHTS for agonist of cAMP-regulated guanine nucleotide exchange factor 3 (EPAC1) (AID 1645881);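 note: EPAC1 catalysed release of BODIPY-GDP from Rap1B seen as fluorescence loss; 100% = effect of cAMP agonist control; nearly all actives have a fitted effect of over 75% in size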
[2] = molecular target: Rap guanine nucleotide exchange factor 4 (Homo sapiens) (UniProt Q8WZA2); assay: Confirmatory qHTS for agonist of cAMP-regulated guanine nucleotide exchange factor 4 (EPAC2) (AID 1645884);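 note: nucleotide exchange releases bodipy-GDP from Rap1 and this lowers its fluorescence; % is set by controls: 0 for no effect and ±100 for the full control effect; nearly all actives have a fitted effect of over 65% in size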
[3] = molecular target: Rap guanine nucleotide exchange factor 4 (Homo sapiens) (UniProt Q8WZA2); assay: Confirmatory qHTS for antagonist of cAMP-regulated guanine nucleotide exchange factor 4 (EPAC2) (AID 1645885); note: nearly all actives have a fitted effect of over 25% in size; for activity change, negative = inhibition: % is set by controls: 0 for no effect and ±100 for the full control effect
[4] = molecular target: Rap guanine nucleotide exchange factor 3 (Homo sapiens) (UniProt O95398); assay: Counterscreen qHTS for antagonist of cAMP-regulated guanine nucleotide exchange factor 3 (EPAC1) (AID 1645888);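 note: fluorescence loss as bound BODIPY-GDP is released from Rap1B; % of control where 0% means no effect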
In short: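 Rap1B–BODIPY-GDP (250 nM) with 50 uM GDP; compounds pin-transferred to 9.74 nM–152 uM final (activator) or from 7.32 nM upwards (inhibitor). Fluorescence Ex/Em 480/540 nm read at 5 and 30 min, then after adding cAMP or buffer, at room temperature.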

Chain of Rap guanine nucleotide exchange factor 4 (Homo sapiens) (Q8WZA2 whole entry, looked up): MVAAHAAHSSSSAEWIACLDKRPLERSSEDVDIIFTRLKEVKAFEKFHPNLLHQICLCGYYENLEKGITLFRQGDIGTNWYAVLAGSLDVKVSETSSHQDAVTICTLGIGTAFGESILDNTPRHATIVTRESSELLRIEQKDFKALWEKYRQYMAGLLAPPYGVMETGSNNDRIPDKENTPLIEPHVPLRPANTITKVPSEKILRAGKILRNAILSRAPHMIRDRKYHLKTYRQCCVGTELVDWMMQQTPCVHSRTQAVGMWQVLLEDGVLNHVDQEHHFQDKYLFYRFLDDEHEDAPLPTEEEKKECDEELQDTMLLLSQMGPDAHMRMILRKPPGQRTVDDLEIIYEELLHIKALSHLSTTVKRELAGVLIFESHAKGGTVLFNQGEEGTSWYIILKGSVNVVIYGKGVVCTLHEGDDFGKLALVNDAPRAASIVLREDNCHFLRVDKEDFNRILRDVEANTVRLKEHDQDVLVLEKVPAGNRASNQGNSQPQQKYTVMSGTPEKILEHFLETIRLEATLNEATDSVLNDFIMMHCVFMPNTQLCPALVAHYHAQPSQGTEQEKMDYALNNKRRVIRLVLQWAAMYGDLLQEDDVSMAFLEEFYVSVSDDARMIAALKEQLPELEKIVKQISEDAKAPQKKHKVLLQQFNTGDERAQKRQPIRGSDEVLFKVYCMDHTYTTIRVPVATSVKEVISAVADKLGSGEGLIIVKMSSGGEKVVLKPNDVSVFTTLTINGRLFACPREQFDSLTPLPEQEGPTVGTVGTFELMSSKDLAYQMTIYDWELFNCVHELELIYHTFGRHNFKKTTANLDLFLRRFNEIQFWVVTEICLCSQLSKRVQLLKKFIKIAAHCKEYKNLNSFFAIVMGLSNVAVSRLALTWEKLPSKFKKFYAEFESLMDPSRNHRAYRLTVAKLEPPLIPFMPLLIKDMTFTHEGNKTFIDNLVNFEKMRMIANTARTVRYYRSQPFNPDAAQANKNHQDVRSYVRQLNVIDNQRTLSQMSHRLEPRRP
Chain of Rap guanine nucleotide exchange factor 3 (Homo sapiens) (O95398 whole entry, looked up): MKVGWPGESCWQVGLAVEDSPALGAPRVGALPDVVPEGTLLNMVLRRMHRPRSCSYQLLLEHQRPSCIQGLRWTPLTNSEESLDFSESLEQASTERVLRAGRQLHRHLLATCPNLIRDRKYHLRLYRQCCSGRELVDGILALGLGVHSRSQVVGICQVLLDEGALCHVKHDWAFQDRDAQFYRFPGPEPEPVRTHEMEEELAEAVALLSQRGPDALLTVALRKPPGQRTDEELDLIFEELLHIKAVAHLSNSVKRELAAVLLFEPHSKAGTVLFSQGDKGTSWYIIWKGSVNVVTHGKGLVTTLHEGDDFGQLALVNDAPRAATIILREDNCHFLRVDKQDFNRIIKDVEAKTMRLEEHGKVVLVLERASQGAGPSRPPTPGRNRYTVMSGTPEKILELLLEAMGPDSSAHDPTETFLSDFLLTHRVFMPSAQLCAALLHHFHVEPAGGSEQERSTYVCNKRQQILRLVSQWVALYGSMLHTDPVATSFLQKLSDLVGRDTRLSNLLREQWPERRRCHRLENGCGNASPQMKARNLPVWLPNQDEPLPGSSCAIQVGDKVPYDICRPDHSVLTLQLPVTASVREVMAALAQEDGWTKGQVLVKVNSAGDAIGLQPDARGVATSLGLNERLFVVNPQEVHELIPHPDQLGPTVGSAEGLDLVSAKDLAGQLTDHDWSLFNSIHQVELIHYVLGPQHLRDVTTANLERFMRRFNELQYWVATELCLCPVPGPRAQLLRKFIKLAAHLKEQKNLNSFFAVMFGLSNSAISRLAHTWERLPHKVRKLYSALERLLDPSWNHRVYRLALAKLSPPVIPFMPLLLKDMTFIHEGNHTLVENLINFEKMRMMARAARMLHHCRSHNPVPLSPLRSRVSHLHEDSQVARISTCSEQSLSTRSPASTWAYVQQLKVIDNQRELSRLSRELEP

CC[C@@H]1CC=C[C@H]2[C@H]1C(=O)N(Cc1ccccc1)[C@H]2c1ccc(OC)c(Cl)c1
inactive: Potency [1] | Potency [2] | Potency [3] | Potency [4]

COc1cc(C2CC(=O)Oc3cc(C)c(Br)c(C)c32)cc(OC)c1OC (stereo not given)
inactive: Potency [1] | activation [2] 16.3% [at 17.1 µM, percent relative to cAMP agonist control] | Potency [3] | activity change, negative = inhibition [4] -6.95% [at 30.8 µM]

CCOC(=O)c1c(C)oc2nc(C)nc(N(C)Cc3ccccc3)c12
inactive: Potency [1] | Potency [2] | outcome [3] inactive [at 12.7 µM] | Potency [4]

O=C(CSc1nc(O)cc(=O)n1-c1ccccc1)Nc1ccc2c3c(cccc13)CC2
inactive: Potency [1] | activation [2] 0% [at 17.1 µM, percent relative to cAMP agonist control] | Potency [3] | activity change, negative = inhibition [4] -9.82% [at 30.8 µM]

Cc1cccc(NC(=O)CN2C(=O)S/C(=C\c3cccn3-c3cccc(C(=O)O)c3)C2=O)c1
inactive: Potency [1] | Potency [2] | Potency [3] | Potency [4]

CCc1nc2c(OCC3CCCCC3)cccn2c1N(C)C(=O)c1ccc(C)cc1
inactive: Potency [1] | Potency [2] | Potency [3] | Potency [4]

CC1=C(C(=O)Nc2ccccc2)C(c2ccc[nH]2)n2ncnc2N1 (stereo not given)
inactive: Potency [1] | Potency [2] | Potency [3] | Potency [4]

Nc1ccc2ccc(O)cc2c1
inactive: Potency [1] | activation [2] 14.1% [at 17.1 µM, percent relative to cAMP agonist control] | Potency [3] | activity change, negative = inhibition [4] -3.65% [at 30.8 µM]

Cc1cc(/C=C2\SC(=S)NC2=O)c(C)n1-c1cccc(O)c1
inactive: Potency [1] | Potency [2] | Potency [3] | Potency [4]

COc1cc(C2NC(=O)c3c(sc4c3CCN(C)C4)N2)cc(Br)c1OC(=O)c1ccc(C)cc1 (stereo not given)
inactive: Potency [1] | Potency [2] | outcome [3] inactive [at 12.7 µM] | Potency [4]

CC1=NN(c2cccc(C(=O)O)c2)C(=O)/C1=C\C=C/c1ccccc1
inactive: Potency [1] | Potency [2] | Potency [3] | Potency [4]

Nc1ccc2c(c1)C(=O)C(=O)c1ccccc1-2
inactive: Potency [1] | Potency [2] | Potency [3] | Potency [4]

Oc1cccc(C=Nc2cccc3ccccc23)c1O
inactive: Potency [1] | Potency [2] | Potency [3] | Potency [4]

COc1ccc(C(=O)NC2(C(F)(F)F)NC(=O)N(CCCc3ccccc3)C2=O)c(OC)c1OC (stereo not given)
inactive: Potency [1] | activation [2] 12.9% [at 17.1 µM, percent relative to cAMP agonist control] | Potency [3] | activity change, negative = inhibition [4] -10.8% [at 30.8 µM]

CCC(CO)n1c(SCc2cc([N+](=O)[O-])cc3c2OCOC3)nc2ccccc2c1=O (stereo not given)
inactive: Potency [1] | activation [2] 10.3% [at 17.1 µM, percent relative to cAMP agonist control] | Potency [3] | activity change, negative = inhibition [4] 19.8% [at 30.8 µM]

CN(C)C(CNC(=O)c1cc(-c2ccco2)nc2ccccc12)c1ccccc1 (stereo not given)
inactive: Potency [1] | activation [2] 5.95% [at 17.1 µM, percent relative to cAMP agonist control] | Potency [3] | activity change, negative = inhibition [4] -8.2% [at 30.8 µM]

COc1ccc(OC)c(C(=O)c2coc3cc(Br)c(O)c(Br)c23)c1
inactive: Potency [1] | Potency [2] | Potency [3] | Potency [4]

Clc1ccc(-c2nnc(-c3ccco3)nc2N2CCCCC2)cc1
inactive: Potency [1] | activation [2] 3.88% [at 17.1 µM, percent relative to cAMP agonist control] | Potency [3] | activity change, negative = inhibition [4] 13.5% [at 30.8 µM]

CC(C)(C)C(C(=O)n1cccc1C#N)c1ccccc1 (stereo not given)
inactive: Potency [1] | activation [2] 5.44% [at 17.1 µM, percent relative to cAMP agonist control] | Potency [3] | activity change, negative = inhibition [4] 3.86% [at 30.8 µM]

CCn1c(SCC(=O)N/N=C/C=C/c2ccco2)nnc1-c1ccccc1
inactive: Potency [1] | Potency [2] | Potency [3] | Potency [4]

Cc1cc(SCC(=O)c2ccc(O)c(O)c2)n2nc(C)c(-c3ccccc3)c2n1
inactive: Potency [1] | Potency [2] | Potency [3] | Potency [4]

COc1cc(O)c(C(C)=O)c2c1C=CC(C)(C)O2
inactive: Potency [1] | Potency [2] | Potency [3] | Potency [4]

CC(=O)c1ccc(OCc2nnn(CC(=O)NS(=O)(=O)c3ccc(C)cc3)c2-c2ccccc2)cc1
inactive: Potency [1] | activation [2] 1.38% [at 17.1 µM, percent relative to cAMP agonist control] | Potency [3] | activity change, negative = inhibition [4] -5.72% [at 30.8 µM]

CCN(C(=O)Cn1c(=O)oc2cc(Cl)ccc21)c1cccc(C(F)(F)F)c1
inactive: Potency [1] | Potency [2] | Potency [3] | Potency [4]

Fc1ccccc1C1CC(c2ccco2)=Nc2ccccc2S1 (stereo not given)
inactive: Potency [1] | activation [2] 8.88% [at 17.1 µM, percent relative to cAMP agonist control] | Potency [3] | activity change, negative = inhibition [4] -3.18% [at 30.8 µM]

CCCC1=C(C(=O)OCC)C(c2ccco2)C(C#N)=C(N)O1 (stereo not given)
inactive: Potency [1] | activation [2] 2.29% [at 17.1 µM, percent relative to cAMP agonist control] | Potency [3] | activity change, negative = inhibition [4] -11% [at 30.8 µM]

Cc1ccc(C)c(-c2ccc(=O)n(C(C)C(=O)Nc3ccccc3C(F)(F)F)n2)c1 (stereo not given)
inactive: Potency [1] | Potency [2] | outcome [3] inactive [at 12.7 µM] | Potency [4]

COc1cc2c(cc1OC)C(COc1cc(C)cc(C)c1)N(C(C)=O)CC2 (stereo not given)
inactive: Potency [1] | activation [2] -1.36% [at 17.1 µM, percent relative to cAMP agonist control] | Potency [3] | activity change, negative = inhibition [4] -10.1% [at 30.8 µM]

COc1ccc(CCNC(=O)CS(=O)(=O)Cc2nc(-c3ccc(C)cc3)oc2C)cc1OC
inactive: Potency [1] | activation [2] 2.98% [at 17.1 µM, percent relative to cAMP agonist control] | Potency [3] | activity change, negative = inhibition [4] -2.91% [at 30.8 µM]

CCc1cc(C(=O)Nc2ccc(S(=O)(=O)NC3=NCCCCC3)cc2)sc1C
inactive: Potency [1] | activation [2] 5.65% [at 17.1 µM, percent relative to cAMP agonist control] | Potency [3] | activity change, negative = inhibition [4] 4.61% [at 30.8 µM]

CCCCn1c(COc2cccc(OC)c2)nc2ccccc21
inactive: Potency [1] | Potency [2] | outcome [3] inactive [at 12.7 µM] | Potency [4]

CCOC(=O)c1ccc(NC(=O)CC2Nc3cccc4cccc(c34)NC2=O)cc1 (stereo not given)
inactive: Potency [1] | Potency [2] | Potency [3] | Potency [4]

Cc1noc(NS(=O)(=O)c2ccc(N/C=C\C(=O)c3cccc4ccccc34)cc2)c1C
inactive: Potency [1] | Potency [2] | Potency [3] | Potency [4]

O=c1cc(-c2ccccc2)[nH]n1-c1nc2ccccc2s1
inactive: Potency [1] | activation [2] 11.1% [at 17.1 µM, percent relative to cAMP agonist control] | Potency [3] | activity change, negative = inhibition [4] 2.08% [at 30.8 µM]

O=C(O)c1ccc(N2C(=O)CC(SC(=NCc3ccc4c(c3)OCO4)Nc3ccc(F)cc3)C2=O)cc1 (stereo not given)
inactive: Potency [1] | Potency [2] | Potency [3] | Potency [4]
